One assay has as its target HOXB4 (Homo sapiens, UniProt P17483 148-234). Kind of assay: PBM; 200 nM protein, PBS. As to conditions: dsDNA, one strand shown.
HOXB4 (Homo sapiens, UniProt P17483 148-234), sequence (P17483 148-234): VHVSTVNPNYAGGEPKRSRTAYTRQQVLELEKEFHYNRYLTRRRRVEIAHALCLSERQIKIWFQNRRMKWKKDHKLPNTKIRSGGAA
As for CCTGTCCC, the binding signal was 7.61 upbm affinity estimate (log intensity, higher = more binding, comparable within an allelic series).

With ATTGATCC, the binding signal is 10.1 upbm affinity estimate (log intensity, higher = more binding, comparable within an allelic series).

As to GCTCCCCC, the binding signal was 7.43 upbm affinity estimate (log intensity, higher = more binding, comparable within an allelic series).

CAATAAGA: the binding signal was 9.65 upbm affinity estimate (log intensity, higher = more binding, comparable within an allelic series).

As for AATTTCTG, the binding signal was 9.75 upbm affinity estimate (log intensity, higher = more binding, comparable within an allelic series).

With GCGGCTGA, the binding signal is 7.8 upbm affinity estimate (log intensity, higher = more binding, comparable within an allelic series).

Turning to TGGCATAA, the binding signal is 10 upbm affinity estimate (log intensity, higher = more binding, comparable within an allelic series).

Take AATGTACC: the binding signal is 10.2 upbm affinity estimate (log intensity, higher = more binding, comparable within an allelic series).

On to AGCTTGGA, for which the binding signal was 7.7 upbm affinity estimate (log intensity, higher = more binding, comparable within an allelic series).

With ATCGTTCC, the binding signal is 9.81 upbm affinity estimate (log intensity, higher = more binding, comparable within an allelic series).

Turning to CCACAGGC, the binding signal was 7.72 upbm affinity estimate (log intensity, higher = more binding, comparable within an allelic series).

Turning to CCTGATTA, the binding signal is 11.8 upbm affinity estimate (log intensity, higher = more binding, comparable within an allelic series).

Take AATTGGTA: the binding signal was 10.7 upbm affinity estimate (log intensity, higher = more binding, comparable within an allelic series).

AGAAATAA: the binding signal is 10.1 upbm affinity estimate (log intensity, higher = more binding, comparable within an allelic series).

Consider CATCAGCG, for which the binding signal is 10.1 upbm affinity estimate (log intensity, higher = more binding, comparable within an allelic series).

AATCAAGG: the binding signal was 10.3 upbm affinity estimate (log intensity, higher = more binding, comparable within an allelic series).

Take ATCTCTTA: the binding signal is 9.96 upbm affinity estimate (log intensity, higher = more binding, comparable within an allelic series).

GCAATTTA: the binding signal is 11.5 upbm affinity estimate (log intensity, higher = more binding, comparable within an allelic series).

With CGCCGTGC, the binding signal was 7.83 upbm affinity estimate (log intensity, higher = more binding, comparable within an allelic series).

On to CAACAGAG, for which the binding signal is 7.94 upbm affinity estimate (log intensity, higher = more binding, comparable within an allelic series).

Consider TAGATTGA, for which the binding signal was 10.2 upbm affinity estimate (log intensity, higher = more binding, comparable within an allelic series).

As for AACCCCCC, the binding signal is 7.54 upbm affinity estimate (log intensity, higher = more binding, comparable within an allelic series).

Take CCGTTATC: the binding signal was 9.78 upbm affinity estimate (log intensity, higher = more binding, comparable within an allelic series).

AGGTCCAC: the binding signal was 7.8 upbm affinity estimate (log intensity, higher = more binding, comparable within an allelic series).

Regarding CAGGACGC, the binding signal was 7.75 upbm affinity estimate (log intensity, higher = more binding, comparable within an allelic series).

Turning to TCATTGGA, the binding signal is 10.1 upbm affinity estimate (log intensity, higher = more binding, comparable within an allelic series).

In the case of GAATAATC, the binding signal was 11.1 upbm affinity estimate (log intensity, higher = more binding, comparable within an allelic series).

Take AGACCTAG: the binding signal was 7.5 upbm affinity estimate (log intensity, higher = more binding, comparable within an allelic series).

As for CCTGGAAG, the binding signal is 7.71 upbm affinity estimate (log intensity, higher = more binding, comparable within an allelic series).

For the sequence CCCGAGGA, the binding signal was 7.28 upbm affinity estimate (log intensity, higher = more binding, comparable within an allelic series).

Consider CCGGTGAG, for which the binding signal is 7.55 upbm affinity estimate (log intensity, higher = more binding, comparable within an allelic series).

As to ACGTAGCA, the binding signal was 7.63 upbm affinity estimate (log intensity, higher = more binding, comparable within an allelic series).

On to CAGAAGGC, for which the binding signal was 7.78 upbm affinity estimate (log intensity, higher = more binding, comparable within an allelic series).

As to AATAGCCA, the binding signal was 10.2 upbm affinity estimate (log intensity, higher = more binding, comparable within an allelic series).

With ACACGAGC, the binding signal was 7.84 upbm affinity estimate (log intensity, higher = more binding, comparable within an allelic series).

With AGATGATG, the binding signal is 10.8 upbm affinity estimate (log intensity, higher = more binding, comparable within an allelic series).

Turning to CCGACGGA, the binding signal was 7.67 upbm affinity estimate (log intensity, higher = more binding, comparable within an allelic series).

In the case of AGCCCCCA, the binding signal is 7.49 upbm affinity estimate (log intensity, higher = more binding, comparable within an allelic series).

On to AATGGTCA, for which the binding signal is 10.4 upbm affinity estimate (log intensity, higher = more binding, comparable within an allelic series).

Regarding CACGCCGA, the binding signal was 7.66 upbm affinity estimate (log intensity, higher = more binding, comparable within an allelic series).

For another assay, the target named is HOXB4 (Homo sapiens, UniProt P17483 148-234, V174I). The assay can be described thus: PBM; 200 nM protein, PBS. As to conditions: dsDNA, one strand shown.
HOXB4 (Homo sapiens, UniProt P17483 148-234, V174I), sequence (P17483 148-234 V174I): as the sequence (P17483 148-234) above, with V27I counted along it
CCTGTCCC: the binding signal was 7.76 upbm affinity estimate (log intensity, higher = more binding, comparable within an allelic series).

For the sequence ATTGATCC, the binding signal is 10 upbm affinity estimate (log intensity, higher = more binding, comparable within an allelic series).

As for GCTCCCCC, the binding signal is 7.43 upbm affinity estimate (log intensity, higher = more binding, comparable within an allelic series).

Consider CAATAAGA, for which the binding signal was 9.56 upbm affinity estimate (log intensity, higher = more binding, comparable within an allelic series).

As to AATTTCTG, the binding signal is 9.62 upbm affinity estimate (log intensity, higher = more binding, comparable within an allelic series).

GCGGCTGA: the binding signal was 7.53 upbm affinity estimate (log intensity, higher = more binding, comparable within an allelic series).

With TGGCATAA, the binding signal was 9.76 upbm affinity estimate (log intensity, higher = more binding, comparable within an allelic series).

For the sequence AATGTACC, the binding signal was 10.3 upbm affinity estimate (log intensity, higher = more binding, comparable within an allelic series).

For AGCTTGGA, the binding signal is 7.63 upbm affinity estimate (log intensity, higher = more binding, comparable within an allelic series).

In the case of ATCGTTCC, the binding signal was 9.76 upbm affinity estimate (log intensity, higher = more binding, comparable within an allelic series).

As for CCACAGGC, the binding signal was 7.85 upbm affinity estimate (log intensity, higher = more binding, comparable within an allelic series).

Consider CCTGATTA, for which the binding signal is 12.4 upbm affinity estimate (log intensity, higher = more binding, comparable within an allelic series).

Regarding AATTGGTA, the binding signal was 11 upbm affinity estimate (log intensity, higher = more binding, comparable within an allelic series).

For the sequence AGAAATAA, the binding signal was 10.1 upbm affinity estimate (log intensity, higher = more binding, comparable within an allelic series).

Consider CATCAGCG, for which the binding signal is 10.3 upbm affinity estimate (log intensity, higher = more binding, comparable within an allelic series).

As for AATCAAGG, the binding signal is 10.5 upbm affinity estimate (log intensity, higher = more binding, comparable within an allelic series).

With ATCTCTTA, the binding signal was 9.9 upbm affinity estimate (log intensity, higher = more binding, comparable within an allelic series).

With GCAATTTA, the binding signal was 11.7 upbm affinity estimate (log intensity, higher = more binding, comparable within an allelic series).

With CGCCGTGC, the binding signal is 7.83 upbm affinity estimate (log intensity, higher = more binding, comparable within an allelic series).

For the sequence CAACAGAG, the binding signal is 7.66 upbm affinity estimate (log intensity, higher = more binding, comparable within an allelic series).

On to TAGATTGA, for which the binding signal is 10.3 upbm affinity estimate (log intensity, higher = more binding, comparable within an allelic series).

On to AACCCCCC, for which the binding signal was 7.42 upbm affinity estimate (log intensity, higher = more binding, comparable within an allelic series).

Regarding CCGTTATC, the binding signal was 9.74 upbm affinity estimate (log intensity, higher = more binding, comparable within an allelic series).

Take AGGTCCAC: the binding signal is 7.65 upbm affinity estimate (log intensity, higher = more binding, comparable within an allelic series).

Consider CAGGACGC, for which the binding signal is 7.46 upbm affinity estimate (log intensity, higher = more binding, comparable within an allelic series).

Turning to TCATTGGA, the binding signal was 9.83 upbm affinity estimate (log intensity, higher = more binding, comparable within an allelic series).

Take GAATAATC: the binding signal is 11.3 upbm affinity estimate (log intensity, higher = more binding, comparable within an allelic series).

AGACCTAG: the binding signal was 7.5 upbm affinity estimate (log intensity, higher = more binding, comparable within an allelic series).

Take CCTGGAAG: the binding signal was 7.54 upbm affinity estimate (log intensity, higher = more binding, comparable within an allelic series).

Consider CCCGAGGA, for which the binding signal was 7.6 upbm affinity estimate (log intensity, higher = more binding, comparable within an allelic series).

Regarding CCGGTGAG, the binding signal was 7.62 upbm affinity estimate (log intensity, higher = more binding, comparable within an allelic series).

In the case of ACGTAGCA, the binding signal was 7.7 upbm affinity estimate (log intensity, higher = more binding, comparable within an allelic series).

Take CAGAAGGC: the binding signal is 7.7 upbm affinity estimate (log intensity, higher = more binding, comparable within an allelic series).

As for AATAGCCA, the binding signal is 10.3 upbm affinity estimate (log intensity, higher = more binding, comparable within an allelic series).

On to ACACGAGC, for which the binding signal is 7.68 upbm affinity estimate (log intensity, higher = more binding, comparable within an allelic series).

AGATGATG: the binding signal is 11.1 upbm affinity estimate (log intensity, higher = more binding, comparable within an allelic series).

In the case of CCGACGGA, the binding signal was 7.56 upbm affinity estimate (log intensity, higher = more binding, comparable within an allelic series).

As for AGCCCCCA, the binding signal is 7.6 upbm affinity estimate (log intensity, higher = more binding, comparable within an allelic series).

On to AATGGTCA, for which the binding signal was 10.5 upbm affinity estimate (log intensity, higher = more binding, comparable within an allelic series).

With CACGCCGA, the binding signal is 7.67 upbm affinity estimate (log intensity, higher = more binding, comparable within an allelic series).

The values are drawn from publication PMC11006913.
